Measurements: the supplement of paper PMC10849652
Targets with a hit are over-represented here; the source holds about 8,800 in all. About 0.5% of all pairs of compound and target were hits.

Legend:
Test in all cases: log2 fold change, soluble protein after heating vs DMSO (PISA); higher = thermal stabilisation; K562 lysate, 10 uM; active = over 0.2 and 3.5 SD of the protein, either way, in both replicates (recomputed)
[1] = compound: Cc1cn(-c2cc(NC(=O)c3ccc(C)c(Nc4nccc(-c5cccnc5)n4)c3)cc(C(F)(F)F)c2)cn1 [nilotinib]
How it was run: (§1)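 Following dounce homogenisation of K562 pellets in PBS pH 7.4 with 1 mM MgCl2, crude extract at 1 mg/mL protein was incubated for 30 min with 10 μM compound. Aliquots were then heated for 3 min over 48°C-58°C and pooled, NP-40 was added to 0.5% at 4°C, and soluble protein was recovered as the supernatant at 21,000xg for 90 min. Channel-sum-equalised TMTpro 16plex LC-MS/MS quantified this protein. Each value, from duplicates, is a log-two fold change in thermal stability relative to solvent controls.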

[2] = compound: Cc1nc(Nc2n[nH]c3c2CN(C(=O)N[C@H](CN(C)C)c2ccccc2)C3(C)C)c2sccc2n1
How it was run: as §1

[3] = compound: Cc1nc(Nc2ncc(C(=O)Nc3c(C)cccc3Cl)s2)cc(N2CCN(CCO)CC2)n1 [dasatinib]
How it was run: as §1

[4] = compound: Cc1ncc(-c2ccnc(Nc3ccc(S(C)(=O)=O)cc3)n2)n1C(C)C
How it was run: as §1

[5] = compound: Cn1cc(-c2ccc3c(c2)CCN3C(=O)Cc2cccc(C(F)(F)F)c2)c2c(N)ncnc21
How it was run: as §1

[6] = compound: Cn1cc(CNCC2CCN(c3ncc(C(=O)NO)cn3)CC2)c2ccccc21 [quisinostat]
How it was run: as §1

[7] = compound: Cn1cncc1[C@@](N)(c1ccc(Cl)cc1)c1ccc2c(c1)c(-c1cccc(Cl)c1)cc(=O)n2C [tipifarnib]
How it was run: as §1

[8] = compound: NC(=O)Nc1cc(-c2cccc(F)c2)sc1C(=O)N[C@H]1CCCNC1
How it was run: as §1

[9] = compound: NC(=O)c1cnc(N[C@@H]2CCCC[C@@H]2N)nc1Nc1cccc(-n2nccn2)c1
How it was run: as §1

[10] = compound: NC1(c2ccc(-c3nc4ccn5c(=O)[nH]nc5c4cc3-c3ccccc3)cc2)CCC1
How it was run: as §1

[11] = compound: NCC(=O)Nc1ccc(-n2nc(C(F)(F)F)cc2-c2ccc3c(ccc4ccccc43)c2)cc1
How it was run: as §1

[12] = compound: O=C(CCCCCCC(=O)Nc1ccccc1)NO [vorinostat]
How it was run: as §1

[13] = compound: O=C(O)c1ccc2c(c1)nc(Nc1cccc(Cl)c1)c1ccncc12 [silmitasertib]
How it was run: as §1

[14] = compound: O=C1NC(=O)C(c2cnc3ccccn23)=C1c1cn2c3c(cc(F)cc13)CN(C(=O)N1CCCCC1)CC2
How it was run: as §1

[15] = compound: c1cn2cc(-c3ccc4cn[nH]c4c3)nc(Nc3ccc(N4CCOCC4)cc3)c2n1 [entospletinib]
How it was run: as §1

Measured: log2 fold change

MSH2 (UniProt P43246)
Sequence of UniProt P43246 (P43246 whole entry, looked up): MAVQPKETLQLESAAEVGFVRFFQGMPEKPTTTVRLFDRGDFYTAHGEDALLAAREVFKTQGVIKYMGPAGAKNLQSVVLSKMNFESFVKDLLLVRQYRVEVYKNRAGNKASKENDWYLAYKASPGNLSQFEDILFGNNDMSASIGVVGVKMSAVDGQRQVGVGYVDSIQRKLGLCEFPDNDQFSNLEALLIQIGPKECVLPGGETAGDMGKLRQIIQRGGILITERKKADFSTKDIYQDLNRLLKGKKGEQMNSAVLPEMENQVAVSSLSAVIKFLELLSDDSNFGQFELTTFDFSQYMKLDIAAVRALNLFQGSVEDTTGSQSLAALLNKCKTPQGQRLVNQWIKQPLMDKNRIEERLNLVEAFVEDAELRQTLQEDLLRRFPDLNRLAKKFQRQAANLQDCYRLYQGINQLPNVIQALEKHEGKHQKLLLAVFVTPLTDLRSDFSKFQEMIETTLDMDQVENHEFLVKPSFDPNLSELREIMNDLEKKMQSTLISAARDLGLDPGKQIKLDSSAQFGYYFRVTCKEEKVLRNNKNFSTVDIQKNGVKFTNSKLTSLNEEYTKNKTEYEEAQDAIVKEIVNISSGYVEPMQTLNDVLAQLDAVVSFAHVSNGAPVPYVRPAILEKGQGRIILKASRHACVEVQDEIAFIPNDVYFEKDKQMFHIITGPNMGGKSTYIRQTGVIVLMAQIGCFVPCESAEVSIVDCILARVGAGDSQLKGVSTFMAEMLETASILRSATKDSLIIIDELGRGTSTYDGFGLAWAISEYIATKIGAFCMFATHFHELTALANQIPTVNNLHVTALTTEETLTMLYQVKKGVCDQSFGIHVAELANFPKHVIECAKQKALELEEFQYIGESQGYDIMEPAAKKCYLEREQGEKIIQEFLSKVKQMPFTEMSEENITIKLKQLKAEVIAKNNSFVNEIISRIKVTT
inactive: [1] -0.005 | [2] -0.008 | [3] -0.038 | [4] -0.01 | [5] 0.01 | [6] -0.08 | [7] 0.004 | [8] 0.046 | [9] 0.016 | [10] -0.017 | [11] 0.006 | [13] 0.027 | [14] -0.022 | [15] 0.034
active: [12] -0.287

MRPS18A isoform 2 (UniProt Q9NVS2)
inactive: [1] 0.031 | [2] -0.022 | [3] -0.054 | [4] -0.033 | [5] 0.006 | [6] -0.012 | [7] -0.026 | [8] 0.036 | [9] 0.014 | [10] -0.065 | [11] 0.008 | [12] 0.021 | [13] 0.048 | [14] 0.019 | [15] -0.052

MYCBP2 (UniProt O75592)
inactive: [1] 0.028 | [2] -0.013 | [3] -0.038 | [4] -0.013 | [5] 0.015 | [6] -0.116 | [7] -0.008 | [8] 0.019 | [9] 0.012 | [10] -0.013 | [11] 0.031 | [13] -0.002 | [14] 0.007 | [15] -0.002
active: [12] -0.223

NOC2L (UniProt Q9Y3T9)
inactive: [1] 0.027 | [2] 0.022 | [3] -0.03 | [4] -0.046 | [5] -0.052 | [6] -0.082 | [7] -0.087 | [8] 0.058 | [9] 0.014 | [10] -0.019 | [11] -0.055 | [12] -0.126 | [13] 0.031 | [14] 0.009 | [15] 0.028

NUP133 (UniProt Q8WUM0)
Sequence of UniProt Q8WUM0 (Q8WUM0 whole entry, looked up): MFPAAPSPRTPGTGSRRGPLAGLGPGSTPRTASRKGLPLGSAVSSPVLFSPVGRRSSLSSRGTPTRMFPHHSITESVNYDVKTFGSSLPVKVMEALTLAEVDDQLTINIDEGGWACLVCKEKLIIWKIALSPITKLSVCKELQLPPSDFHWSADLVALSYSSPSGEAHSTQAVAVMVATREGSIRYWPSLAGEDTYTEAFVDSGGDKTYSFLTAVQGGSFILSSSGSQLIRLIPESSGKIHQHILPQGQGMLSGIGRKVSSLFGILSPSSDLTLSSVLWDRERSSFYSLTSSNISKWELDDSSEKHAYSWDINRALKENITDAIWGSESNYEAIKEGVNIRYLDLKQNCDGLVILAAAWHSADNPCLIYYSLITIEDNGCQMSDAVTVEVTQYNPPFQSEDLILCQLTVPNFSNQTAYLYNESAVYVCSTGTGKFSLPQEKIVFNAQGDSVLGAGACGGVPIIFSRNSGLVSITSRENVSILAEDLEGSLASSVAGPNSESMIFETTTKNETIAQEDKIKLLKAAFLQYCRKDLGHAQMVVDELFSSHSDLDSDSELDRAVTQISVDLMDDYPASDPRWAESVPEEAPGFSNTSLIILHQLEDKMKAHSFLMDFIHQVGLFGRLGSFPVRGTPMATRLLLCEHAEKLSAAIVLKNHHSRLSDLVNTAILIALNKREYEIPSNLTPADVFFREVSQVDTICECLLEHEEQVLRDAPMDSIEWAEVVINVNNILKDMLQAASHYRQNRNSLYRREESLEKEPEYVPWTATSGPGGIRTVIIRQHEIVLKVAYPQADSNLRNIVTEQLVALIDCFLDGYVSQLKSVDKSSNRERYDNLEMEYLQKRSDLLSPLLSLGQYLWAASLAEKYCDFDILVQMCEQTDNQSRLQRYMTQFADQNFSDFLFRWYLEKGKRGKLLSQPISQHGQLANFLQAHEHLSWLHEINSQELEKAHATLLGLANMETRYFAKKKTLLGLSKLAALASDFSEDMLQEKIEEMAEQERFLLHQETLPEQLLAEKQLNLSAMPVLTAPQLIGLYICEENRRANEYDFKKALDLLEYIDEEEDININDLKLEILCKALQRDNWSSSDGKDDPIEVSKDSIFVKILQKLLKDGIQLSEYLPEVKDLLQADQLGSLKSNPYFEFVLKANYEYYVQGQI
inactive: [1] 0.023 | [2] -0.006 | [3] -0.026 | [4] 0.019 | [5] 0.056 | [6] -0.092 | [7] -0.039 | [8] 0.006 | [9] 0.005 | [10] -0.016 | [11] 0.045 | [12] -0.195 | [13] 0.052 | [14] 0.011 | [15] -0.033
